Screening data as filed in PubChem.
Only some compounds are listed: those with a hit (about 5.4% of all), similar ones and a draw of the others.
SMARCA2 act – SMARCA2 (BRM) function activators, primary screen, cell-based, luminescence, high throughput; MG213 cells, MMTV-luciferase reporter, dexamethasone, overnight; activation, % at 9.1 µM; hit rate 1% among 370,000; in the data active = activation above about 7.8%;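 note: 0% = vehicle wells and 100% = reference activator wells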
Granule exo inh – LAMP-1 surface exposure blockers, TALL-104 cells – cell-based, flow cytometry, MLPCN library, primary screen; TALL-104 LAMP-1 surface exposure; cells stimulated with thapsigargin and PMA; inhibition, % at 10 µM; hit rate 0.66% among 360,000; AID 651702, 2012;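 active = inhibition above about 55%, limit read from the data; inconclusive = no clear call, values can overlap the other calls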
GASC-1 inh – inhibitors of GASC-1 histone demethylase, primary screen, biochemical, fluorescence, DELFIA europium | GST-JMJD2C(1-420) H3K9me3 demethylation | inhibition, % at 2.35 µM | hit rate 0.069% among 330,000;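 active = more than half of a compound's replicate wells show inhibition beyond 50%, single wells judged on their own value; inconclusive = some, but no more than half, of replicates pass 50% inhibition; inactive = no replicate passes 50% inhibition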;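 note: signal counts dimethyl H3K9 product captured on neutravidin plate; 0% = median of DMSO wells and 100% = 0.3 times that DMSO median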
ALR inh – inhibitors of human ALR sulfhydryl oxidase, primary screen, biochemical, H2O2 detection, HRP-luminol luminescence, single point | FAD-linked sulfhydryl oxidase ALR (Homo sapiens), P55789 | purified ALR, DTT oxidation | inhibition, % (concentration not given with the values) | hit rate 3.8% among 290,000;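 active = mean replicate inhibition above about 79%, with every replicate also reaching it, limit read from the data; inconclusive = only one of the two criteria met; inactive = mean below limit and not every replicate reaching it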
Target sequence (P55789 whole entry, looked up): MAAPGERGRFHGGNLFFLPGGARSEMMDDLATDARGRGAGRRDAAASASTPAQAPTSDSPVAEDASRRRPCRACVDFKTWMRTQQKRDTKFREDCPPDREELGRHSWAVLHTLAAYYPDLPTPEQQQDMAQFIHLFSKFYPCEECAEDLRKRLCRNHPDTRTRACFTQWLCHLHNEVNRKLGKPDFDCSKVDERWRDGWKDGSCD
M18AAP inhibitor – PfM18AAP inhibitors, malaria aminopeptidase, primary screen, biochemical, QFRET, recombinant enzyme | inhibition, % at 7.35 µM | hit rate 1.2% among 290,000 | H-Glu-NHMec fluorogenic cleavage | M18 aspartyl aminopeptidase (Plasmodium falciparum 3D7) | AID 1822, 2009;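 active = inhibition above the campaign mean inhibition over all tested compounds plus 3 SD, cut at about 28% in these data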;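 note: 0% = plate median of test compound wells and 100% = 2 mM ZnCl2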
beta cell repl – inducers of MIN6 beta-cell proliferation, primary screen, ATP luminescence, uHTS. MIN6 cells proliferation, ATPlite luminescence, 48 h; cells starved in 0.2% serum; 100% = growth in 10% serum. proliferation, % at 10 µM. hit rate 0.29% among 330,000. AID 2380, 2010;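 active = compounds whose signal lies at least 3.5 SD above the mean of all wells on their plate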;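 note: 0% = DMSO-treated cells in low-serum medium and 100% = 10% serum control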
* marks the source's active call; other numbers are inactive results; u = inconclusive; x = no result given.

SMILES	SMARCA2 act	Granule exo inh	GASC-1 inh	ALR inh	M18AAP inhibitor	beta cell repl
O=S(=O)(CC1NCc2cc(F)ccc21)NC1CCCC1 (configuration not stated)	3	x	x	x	x	x
Cc1ccc(SCC(=O)NC2CCS(=O)(=O)C2)cc1C (configuration not stated)	2	3	-8	99*	x	3
Cc1cc(/C=C2/C(=N)N3C(=NC2=O)SN=C3S(C)(=O)=O)c(C)n1-c1ccccc1F	4	-4	-11	91*	10	-5
CC1(NC(=O)c2ccc(C#Cc3cccc(F)c3)cn2)COC1	-3	x	x	x	x	x
CCOC(=O)N1CCN(C(=O)C[C@H]2C[C@@]3(C(=O)OC)C(=C[C@H](C4CCCC4)O[C@@H]3C)N(Cc3ccco3)C2=O)CC1	-3	x	x	x	x	x
O=C(O)CCN1C(=O)/C(=C\c2cccc(OCc3ccccc3)c2)SC1=S	2	2	1	-3	6	-3
CCNC(=S)Nc1ccc(N2CCCCC2)cc1	-1	1	-19	99*	2	-3
O=C(O)CN1C(=O)/C(=C\c2cc(Br)ccc2OCc2ccc([N+](=O)[O-])cc2)SC1=S	1	3	5	83*	-13	-4
Cc1ccc(NC2=C(Cl)C(=O)OC2OC(=O)c2ccco2)c(C)c1 (configuration not stated)	0	0	27	99*	11	-6
COc1ccc(C(=O)N2CCN=C2SCc2cccnc2)c(OC)c1	-1	13	2	100*	-9	3
CCn1c(SCC(=O)Nc2ccc(S(=O)(=O)Nc3cc(C)nc(C)n3)cc2)nc2sc(C)c(C)c2c1=O	3	x	x	x	x	x
CC12CCC(C(=O)NNc3ccccc3)(C(=O)C1=O)C2(C)C (configuration not stated)	-1	-1	-2	98*	-3	-2
O=C(NNc1ccc([N+](=O)[O-])cc1)C1C2CCCCC21 (configuration not stated)	-2	7	1	-7	59*	3
Brc1cccc(Cn2ccc3ccc(-c4ccc5ccn(Cc6cccc(Br)c6)c5c4)cc32)c1	-2	x	x	x	x	x
COCCNC(=O)c1onc(CSc2ccc(Cl)cc2)c1C(=O)O	1	-3	16	-6	-6	-2
COc1ccc(C(=O)Oc2ccc(=O)n(-c3ccccc3)n2)cc1	2	-5	2	98*	-8	-3
COc1cc([N+](=O)[O-])cc(/C=C2/SC(=S)N(Cc3ccccc3)C2=O)c1O	-4	11	-15	97*	10	x
O=C(NNCc1ccccc1)c1ccccc1	1	-5	x	x	x	x
O=C(Nc1nnc(-c2ccccc2Cl)o1)c1cccnc1	1	-1	-10	8	30*	-2
CN(C)c1ccc(NC(=O)Nc2ccc3snnc3c2)cc1	3	-1	10	95*	-26	-1
CN1CCN(c2ccc(NC(=O)c3cccc(S(=O)(=O)N4CCCC4)c3)cc2)CC1	2	-2	5	-6	x	-3
COC(=O)[C@]12C[C@H](CC(=O)NCC3CCCCC3)C(=O)N(CCc3ccc(OC)c(OC)c3)C1=C[C@H](COCc1ccccc1)O[C@@H]2C	-1	x	x	x	x	x
COc1ccc(C(=O)Nc2ccc3c(c2)C(=O)NC3=O)cc1	-1	-5	18	x	-9	2
CCOc1ccc(-c2csc(NNC3=NCCCCC3)n2)cc1	-1	56*	3	99*	-1	-5
CC(C)Cn1c(N)c(C(=O)CCl)c(=O)n(C)c1=O	-2	-1	3	98*	-2	-1
SMILES	SMARCA2 act	Granule exo inh	GASC-1 inh	ALR inh	M18AAP inhibitor	beta cell repl
CC(C)c1ccc(/C=C2\CC/C(=C\C=N\N(C)C)C2=O)cc1	-8	0	1	96*	-4	-5
COc1ccc(CN(CCN2CCOCC2)C(=O)c2cc(F)cc(F)c2)cc1OC	4	x	x	x	x	x
Cc1c(O)ccc(C(=O)CN2CCN(c3ccccc3F)CC2)c1O	x	1	0	9	6	1
CN(C)c1cccc(NC(=O)c2ccco2)c1	0	-2	-5	99*	12	-3
O=S1(=O)c2ccc(N3CCSCC3)cc2Oc2ccccc2CN1Cc1cn(Cc2cccc(F)c2)nn1	-4	x	x	x	x	x
CCOc1cc(/C=C2\NC(=S)N(c3c(C)n(C)n(-c4ccccc4)c3=O)C2=O)ccc1O	-5	1	-3	99*	28	2
OC1C=CSc2nc3ccccc3n21 (configuration not stated)	1	2	-10	86*	-10	-2
CC(C)(C)OC(=O)/C=C/[C@H](CCCCl)Sc1ccc(C(C)(C)C)cc1	-5	x	x	x	x	x
O=C(CCc1ccccc1)N[C@H]1C(=O)CCC[C@]12C(=O)N(Cc1ccccc1)c1ccccc12	0	x	x	x	x	x
Cc1cccc(CS(=O)(=O)c2ncc(Cl)c(C(=O)NCc3ccc4c(c3)OCO4)n2)c1	-10	64*	-29	4	-14	-7
COc1ccc([C@H]2/C=C\CN(Cc3ccc(N(C)C)cc3)[C@@H](C)C(=O)N2Cc2ccc(F)cc2)cc1	0	2	-2	98*	x	-4
Cc1ccc(NC(=O)CSc2ccc(-c3ccco3)nn2)cc1	0	3	16	x	-4	-1
COc1ccc(-n2c(CCc3ccccc3)n[nH]c2=S)cc1	-1	-6	2	10	10	6
CNc1nc(N)c(C(=O)C23CC4CC(CC(C4)C2)C3)s1	2	2	-1	98*	3	-3
O=C(N/N=C(\CC(=O)c1cccs1)C(F)(F)F)c1ccncc1	1	-4	7	98*	13	1
COc1ccc(-c2nc(CS(=O)CC(=O)NCc3ccc4c(c3)OCO4)c(C)o2)cc1OC (configuration not stated)	-1	8	-1	99*	-1	-3
CS(=O)(=O)c1ccc(C(=O)OC2CCOC2=O)cc1[N+](=O)[O-] (configuration not stated)	0	-5	-9	94*	-3	-6
Cc1ccc(NC2=C(Cl)C(=O)OC2OC(=O)c2ccco2)cc1C (configuration not stated)	-1	3	3	91*	1	-7
